According to PubChem BioAssay (EPA / NIEHS):
Active and inactive are the calls of the source. How the source made its calls: active means hit-call score of the fitted dose curve at least 0.9, where 1 is the maximum; inactive means score below 0.9.

Columns and labels:
Details in all cases: mRNA level, 48 h; actives raise or lower the signal
[1] = read-out: Apolipoprotein A-V (APOA5) gene, APOA5 (gene 116519); assay: LTEA_HepaRG_APOA5: Life Technologies and Expression Analysis (LTEA) Assay for Apolipoprotein A-V (APOA5) gene using HepaRG (AID 2283474)
Outline: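 HepaRG, 48 h chemical exposure in serum-free induction medium, 8-pt half-log series (top 100 uM), 0.5% DMSO vehicle, duplicates. Readout: APOA5 mRNA by qRT-PCR, housekeeping-normalized; bidirectional fit vs DMSO baseline.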

[2] = read-out: Apoptosis regulator Bcl-2 (Homo sapiens) (UniProt P10415); assay: LTEA_HepaRG_BCL2: Life Technologies and Expression Analysis (LTEA) Assay for Bcl-2 gene using HepaRG (AID 2283475);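 further: BCL2 transcript by TaqMan qRT-PCR normalised to ACTB GAPDH and POLR2A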
Description: (§1) LTEA_HepaRG is a cell based, multiplexed-readout assay that uses HepaRG, a human liver cell line, with measurements taken at 48 hours after chemical dosing on a 96-well plate.LTEA_HepaRG_BCL2 is one of 102 assay component(s) measured in the LTEA HepaRG cell culture assay. It is a marker of Cell proliferation, survival, death.Data from the assay component LTEA_HepaRG_BCL2 was analyzed into 1 endpoint. This assay endpoint, LTEA_HepaRG_BCL2, was analyzed with bidirectional fitting relative to DMSO as the negative control and baseline of activity. Using a type of inducible reporter, measures of mRNA induction for gain or loss-of-signal activity can be used to understand regulation of transcription factor activity. To generalize the intended target to other relatable targets, this assay endpoint is annotated to the cell cycle intended target family, where the subfamily is Cell proliferation, survival, death.
(§2) A total of 1060 chemcials from the ToxCast library were tested in eight-point concentration-response experiments. Cell culture and cytotoxicity assays were conducted at Thermo Fisher Scientific's Custom Services facility (Madison, WI). […] Fluidigm's 96.96 Dynamic ArrayTM (Fluidigm, Amsterdam, the Netherlands) technology was used for gene expression analyses by quantitative reverse transcription polymerase chain reaction (qRT-PCR, performed by Quintiles/Expression Analysis, Durham, NC)89. […]

[3] = read-out: Bcl-2 (BID) gene, BID (gene 637); assay: LTEA_HepaRG_BID: Life Technologies and Expression Analysis (LTEA) Assay for Bcl-2 (BID) gene using HepaRG (AID 2283476)
Outline: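 HepaRG, 48 h exposure, 8-pt half-log series, top 100 uM, 0.5% DMSO vehicle, duplicates. Readout: BID mRNA by TaqMan qRT-PCR; housekeeping-normalized; bidirectional curve fit vs DMSO baseline.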

Caspase-3 (Homo sapiens) = Caspase-3 (Homo sapiens) (UniProt P42574); assay: LTEA_HepaRG_CASP3: Life Technologies and Expression Analysis (LTEA) Assay for cysteine-aspartic acid protease (CASP3) using HepaRG (AID 2283477)
Description: as §1, with “96-well plate.LTEA_HepaRG_CASP3” for “96-well plate.LTEA_HepaRG_BCL2”, “component LTEA_HepaRG_CASP3” for “component LTEA_HepaRG_BCL2”, “endpoint, LTEA_HepaRG_CASP3,” for “endpoint, LTEA_HepaRG_BCL2,”, “the protease” for “the cell cycle”, “is cysteine protease.” for “is Cell proliferation, survival, death.”
as §2

[4] = read-out: Cytochrome P450 (CYP24A1), CYP24A1 (gene 1591); assay: LTEA_HepaRG_CYP24A1: Life Technologies and Expression Analysis (LTEA) Assay for Cytochrome P450 (CYP24A1) using HepaRG (AID 2283478)
Outline: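 qRT-PCR read-out: CYP24A1 transcript levels normalized to three housekeeping genes, bidirectional curve fits against 0.5% DMSO baseline. Human HepaRG cells treated 48 h with chemicals at eight concentrations from 100 uM in half-log steps.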

[5] = read-out: cysteine-aspartic acid protease (CASP8), CASP8 (gene 841); assay: LTEA_HepaRG_CASP8: Life Technologies and Expression Analysis (LTEA) Assay for cysteine-aspartic acid protease (CASP8) using HepaRG (AID 2283480)
Description: as §1, with “96-well plate.LTEA_HepaRG_CASP8” for “96-well plate.LTEA_HepaRG_BCL2”, “component LTEA_HepaRG_CASP8” for “component LTEA_HepaRG_BCL2”, “endpoint, LTEA_HepaRG_CASP8,” for “endpoint, LTEA_HepaRG_BCL2,”, “the protease” for “the cell cycle”, “is cysteine protease.” for “is Cell proliferation, survival, death.”
as §2

[6] = read-out: Cytochrome P450 (CYP2B6), CYP2B6 (gene 1555); assay: LTEA_HepaRG_CYP2B6: Life Technologies and Expression Analysis (LTEA) Assay for Cytochrome P450 (CYP2B6) using HepaRG (AID 2283481)
Outline: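 Read-out is CYP2B6 mRNA by TaqMan qRT-PCR, normalized to three housekeeping genes and fitted bidirectionally against 0.5% DMSO baseline. Human HepaRG cells received test chemicals for 48 h, top concentration 100 uM, half-log dilutions.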

[7] = read-out: Cytochrome P450 2C19 (Homo sapiens) (UniProt P33261); assay: LTEA_HepaRG_CYP2C19: Life Technologies and Expression Analysis (LTEA) Assay for CYP2C19 using HepaRG (AID 2283482)
Outline: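 HepaRG, 48 h chemical exposure, 8-pt half-log series from 100 uM in 0.5% DMSO, duplicates. Readout: CYP2C19 mRNA by TaqMan qRT-PCR, housekeeping-normalized. Bidirectional fit vs DMSO baseline; phenobarbital 1mM as induction control.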

CYP2C8 (gene 1558) = assay: LTEA_HepaRG_CYP2C8: Life Technologies and Expression Analysis (LTEA) Assay for CYP2C8 using HepaRG (AID 2283483)
Outline: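 CYP2C8 expression measured by TaqMan qRT-PCR and normalized to three housekeeping genes. HepaRG cultures were treated for 48 h with an eight-point half-log series topping at 100 uM, vehicle 0.5% DMSO, duplicates; fitted both directions against DMSO.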

CYP2C9 (gene 1559) = assay: LTEA_HepaRG_CYP2C9: Life Technologies and Expression Analysis (LTEA) Assay for CYP2C9 using HepaRG (AID 2283484)
Outline: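 CYP2C9 transcript level, quantified by TaqMan qRT-PCR against three housekeeping genes, was fitted bidirectionally relative to 0.5% DMSO. HepaRG cultures were treated 48 h, in duplicate, at eight half-log concentrations topping at 100 uM.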

Measured: outcome

Sequence of Caspase-3 (Homo sapiens) (P42574 whole entry, looked up): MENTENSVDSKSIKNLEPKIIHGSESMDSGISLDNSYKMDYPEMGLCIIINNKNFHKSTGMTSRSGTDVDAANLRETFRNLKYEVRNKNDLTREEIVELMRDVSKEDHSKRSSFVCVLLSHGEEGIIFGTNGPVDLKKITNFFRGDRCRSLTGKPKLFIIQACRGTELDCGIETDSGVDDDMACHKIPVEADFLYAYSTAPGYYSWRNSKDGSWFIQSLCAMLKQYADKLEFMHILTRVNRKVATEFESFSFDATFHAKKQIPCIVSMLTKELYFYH
Sequence of Cytochrome P450 2C19 (Homo sapiens) (P33261 whole entry, looked up): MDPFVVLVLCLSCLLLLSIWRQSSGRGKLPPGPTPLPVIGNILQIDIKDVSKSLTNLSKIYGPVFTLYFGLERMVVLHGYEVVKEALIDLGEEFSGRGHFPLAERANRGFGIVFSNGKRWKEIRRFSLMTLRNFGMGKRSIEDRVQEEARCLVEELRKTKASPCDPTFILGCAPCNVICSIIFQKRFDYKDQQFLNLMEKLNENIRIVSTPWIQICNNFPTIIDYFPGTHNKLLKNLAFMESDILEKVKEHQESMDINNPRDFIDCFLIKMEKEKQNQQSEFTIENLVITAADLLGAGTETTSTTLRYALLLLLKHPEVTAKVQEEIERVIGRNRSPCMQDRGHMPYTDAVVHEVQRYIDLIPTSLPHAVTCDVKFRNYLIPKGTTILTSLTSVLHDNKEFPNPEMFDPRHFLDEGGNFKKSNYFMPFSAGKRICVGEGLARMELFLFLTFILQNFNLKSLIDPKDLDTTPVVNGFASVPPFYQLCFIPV
Sequence of Apoptosis regulator Bcl-2 (Homo sapiens) (P10415 whole entry, looked up): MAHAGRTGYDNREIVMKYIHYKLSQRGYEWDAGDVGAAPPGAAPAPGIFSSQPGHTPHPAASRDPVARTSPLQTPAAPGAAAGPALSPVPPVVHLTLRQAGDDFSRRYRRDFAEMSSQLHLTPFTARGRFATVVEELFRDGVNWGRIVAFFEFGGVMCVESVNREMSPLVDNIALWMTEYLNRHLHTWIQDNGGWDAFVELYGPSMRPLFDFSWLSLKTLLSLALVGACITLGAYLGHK

O=C(O)c1ccc([N+](=O)[O-])cc1
inactive: all assays above
